# Compound activity (PubChem BioAssay)
# In the library only some 1.5% were active in any assay of this set; here they are far more common.
# miR-122 sensor: inhibitors of miR-122 in Huh7 cells | Huh7 miR-122 Renilla luciferase sensor, 48 h; neutral wells = 0, positive control = 100 | activation (reporter increase), % at 12.5 µM | actives 0.3% (n = 340,000);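 active means mean replicate activation score at least 90 and every replicate individually at or above 90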;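 further: higher luciferase means less miR-122 activity so hits act as miR-122 inhibitors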
# NSD2 HMT inh: NSD2 (human) methyltransferase inhibition. actives 0.54% (n = 310,000). NSD2 peptide methylation, AlphaScreen, 120 min. inhibition, % at 12.5 µM. O96028. AID 743445; in the data active means inhibition above about 50%
# AF4-AF9 inh: MLL-AF4/AF9 protein interaction inhibition; actives 0.47% (n = 350,000); AlphaScreen, biotin-AF4 peptide binding to FLAG-AF9; inhibition, % at 10 µM;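 active means every replicate reaching a set inhibition limit, whatever the replicate mean, cut at about 25% in these data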;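 further: 0% = plate neutral control median and 100% = total signal loss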
# CASP6 VEID inh: caspase-6 (human) enzyme inhibition. P55212. purified caspase-6, Z-VEID-R110 cleavage fluorescence. inhibition, % at 12.5 µM. actives 0.53% (n = 350,000). AID 686996;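 active means mean inhibition across replicates at least about 35%, with every replicate also reaching that limit, limit read from the data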;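 further: 0% = median of neutral control wells and 100% = no fluorescence left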
# RAD52 anneal inh: inhibitors of human RAD52 DNA annealing; P43351; recombinant RAD52 DNA annealing, FRET fluorescence; inhibition, % at 18.7 µM; actives 0.46% (n = 360,000); AID 651710;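 active means every replicate showing at least 50% inhibition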
# Active calls of the source: *; nt = not tested or not shown; + = active, no number; [ ] = another dose, or the depositor's remark.
SMILES,miR-122 sensor,NSD2 HMT inh,AF4-AF9 inh,CASP6 VEID inh,RAD52 anneal inh
CCCNC(=O)C[C@H]1CC[C@H]2[C@H](COc3ccc(NC(=O)Nc4ccccc4)cc3C(=O)N2C)O1,58[16.7 µM],nt,nt,nt,nt
CNC(=O)c1ccccc1NC(=O)C1CC(=O)N(C(C)C)C1 (configuration not stated),-4,1,-1,66*,-25
S=C(NCc1ccccc1)Nc1cccc2cnccc12,5,0,3,1,-6
C[C@H](CO)N1C[C@H](C)[C@@H](CN(C)Cc2ccc(Oc3ccccc3)cc2)Oc2ccc(N(C)C)cc2CC1=O,-2[16.7 µM],nt,72*,0,10
Nc1c(C(=O)OCC(=O)NCc2ccccc2)[nH]c(=O)[nH]c1=O,1,0,38*,-2,-6
CC(=O)Nc1cccc(-c2ccnc3c2CC(C(=O)NCc2ccncc2)O3)c1 (configuration not stated),-9,25,-8,-8,4
COC(=O)CSc1ccc2nnc(-c3ccc(OC)c(OC)c3)n2n1,9,nt,32*,-4,-8
COc1ccc(CN(C)C[C@H]2OCCCC[C@H](C)Oc3ccc(NS(=O)(=O)c4ccc(F)cc4)cc3C(=O)N([C@H](C)CO)C[C@H]2C)cc1,4[16.7 µM],nt,10,6,55*
COc1cc2[nH]c(=S)nc(NC3CCCCCC3)c2cc1OC,nt,nt,4,-5,58*
Cc1cccc(-c2ccc([C@H]3[C@@H](CO)N4C(=O)CN(C(=O)NC5CCCCC5)C[C@@H]34)cc2)c1,nt,nt,3,1,-11
C[C@@H]1CN([C@H](C)CO)C(=O)c2cccc(NC(=O)NC3CCCCC3)c2O[C@H]1CN(C)Cc1ccc(Cl)c(Cl)c1,118*[16.7 µM],nt,3,-2,0
Cc1noc(C)c1S(=O)(=O)Nc1ccc2c(c1)C(=O)N([C@H](C)CO)C[C@H](C)[C@@H](CN(C)S(=O)(=O)c1ccc(F)cc1)OCCCC[C@H](C)O2,4[16.7 µM],nt,0,5,82*
C[C@@H]1CN([C@@H](C)CO)C(=O)c2cccc(NC(=O)C3CCCCC3)c2O[C@@H]1CN(C)C(=O)Nc1ccc(C(F)(F)F)cc1,-10[16.7 µM],nt,4,-1,-16
C[C@@H]1CN([C@H](C)CO)C(=O)c2cc(NC(=O)c3ccncc3)ccc2O[C@@H](C)CCCCO[C@H]1CN(C)Cc1ccc(C(=O)O)cc1,5[16.7 µM],nt,-3,0,99*
Cc1ccc(NC(=O)NNC(=O)Cn2nc(-c3ccccc3)c(-c3ccccc3)c(C#N)c2=O)cc1,104*,5,nt,nt,nt
COc1cc(C(=O)Nc2ccc3nc(N4CCN(C)CC4)cc(C)c3c2)cc(OC)c1OC,-7,6,12,-30,56*
CCS(=O)(=O)N1CCC2(CC1)CN(Cc1ccc3c(c1)OCO3)[C@@H](CO)c1[nH]c3cc(OC)ccc3c12,nt,nt,-15,4,-1
COc1ccc(CC(N)c2csc(NC(=O)Nc3cc(OC)ccc3OC)n2)cc1 (configuration not stated),-10,3,31*,6,-22
O=S(=O)(NCCc1ccccc1)c1cccc(S(=O)(=O)N2CCOCC2)c1,150*,5,nt,nt,nt
C/C(=N\NC(=S)Nc1cccc(C)c1)c1ccco1,-1,7,36*,0,-2
O=C(Nc1ccc(F)cc1)c1ccccc1NC(=O)C1CC=CCC1C(=O)O (configuration not stated),-1,-2,-1,37*,3
Cc1cccc(/C=C\c2nc3ccccc3c(=O)[nH]2)c1,10,-2,7,1,-25
COC(=O)c1ccc(CN2CC(=O)N3[C@H](CO)[C@@H](c4ccc(Br)cc4)[C@@H]3C2)cc1,nt,nt,0,nt,-17
COc1ccc2c3c([nH]c2c1)[C@@H](CO)N(C(=O)CC1CC1)CC31CN(Cc2ccncc2)C1,nt,nt,15,2,-6
COc1cccc(CN2[C@@H](CO)[C@H](c3ccccc3)C23CN(C(=O)C2CCOCC2)C3)c1,nt,nt,-3,1,-2
SMILES,miR-122 sensor,NSD2 HMT inh,AF4-AF9 inh,CASP6 VEID inh,RAD52 anneal inh
Cc1nc(N/N=C/c2cccc(F)c2)cc(N2CCOCC2)n1,-14,9,-5,3,7
O=C(Nc1ccc2nc3n(c(=O)c2c1)CCCCC3)c1cc([N+](=O)[O-])ccc1F,2,nt,6,7,-3
CO[C@@H]1CN(C)C(=O)c2ccc(NC(C)=O)cc2OC[C@@H](C)N(C(=O)c2ccncc2)C[C@@H]1C,6[16.7 µM],nt,-1,nt,6
COc1cc(S(=O)(=O)NCc2cccnc2)c(OC)cc1Br,108*,1,nt,nt,nt
O=C(CC(F)(F)F)N1C[C@@H]2[C@H](c3ccccc31)[C@H](CO)N2C(=O)C1CCOCC1,0[16.7 µM],nt,0,-3,0
CCC(=O)N(C)C[C@@H]1Oc2ncc(Br)cc2C(=O)N([C@@H](C)CO)C[C@@H]1C,-1[16.7 µM],nt,-3,0,3
C[C@H]1CN([C@@H](C)CO)C(=O)c2cccc(NS(=O)(=O)c3cccs3)c2O[C@H]1CN(C)C(=O)Nc1ccc2c(c1)OCO2,1[16.7 µM],nt,-1,1,-3
COc1cc(/C=N/N2CCN(C3c4ccccc4-c4ccccc43)CC2)cc(OC)c1O,nt,0,nt,nt,nt
COC(=O)COc1cccc(-n2cnnn2)c1,3,nt,nt,nt,nt
COc1ccccc1-c1ccc(C2[C@@H]3CN(S(=O)(=O)c4ccccc4)C[C@H]2N3)cc1 (some centres not stated),nt,nt,nt,nt,55*
O=C(CN(C1CCCCC1)S(=O)(=O)c1ccc(Cl)cc1)NCc1cccnc1,100*,0,nt,nt,nt
O=C1CN(S(=O)(=O)c2ccccc2)C[C@@H]2[C@@H](c3ccc(Br)cc3)[C@@H](CO)N12,nt,nt,-1,0,-11
C[C@@H]1CN([C@H](C)CO)S(=O)(=O)c2ccc(-c3ccc(C(=O)N(C)C)cc3)cc2O[C@@H]1CN(C)C(=O)C1CCC1,-43[16.7 µM],nt,-1,3,-6
CN(C)S(=O)(=O)n1cc(/C=C(\NC(=O)c2ccccc2Cl)C(=O)NCCCn2ccnc2)c2ccccc21,125*,-2,4,-3,24
CCOc1cc(S(=O)(=O)NCCc2ccccc2C)c(OCC)cc1-n1cnnn1,126*,7,nt,nt,nt
Cn1cc(CN2CCC(C(=O)NC(c3ccc(-c4ccccc4)cc3)c3cnccn3)CC2)c2ccccc21 (configuration not stated),-9,4,26*,12,9
Cc1nnc(SCC(=O)NCc2ccccc2Cl)[nH]c1=O,-2,-4,34*,3,-8
COc1ccc(NC(=O)Nc2ccc3c(c2)OC[C@H](C)NC[C@@H](C)[C@@H](OC)CN(C)C3=O)cc1,1[16.7 µM],nt,3,1,-7
Cc1noc(C)c1S(=O)(=O)N(C)C[C@@H]1OCCCC[C@H](C)Oc2ccc(NS(=O)(=O)c3cccs3)cc2C(=O)N([C@@H](C)CO)C[C@H]1C,12[16.7 µM],nt,1,1,64*
C[C@@H]1CN([C@H](C)CO)C(=O)c2cccc(N(C)C)c2O[C@H]1CN(C)Cc1ccc(Oc2ccccc2)cc1,-2[16.7 µM],nt,6,1,-7
COc1ccc(NC(=O)N2CCCCN3[C@@H](CO)[C@@H](c4ccc(-c5ccccc5F)cc4)[C@@H]3C2)cc1,-4[16.7 µM],nt,3,2,65*
Cc1ccccc1S(=O)(=O)NCC[C@H]1CC[C@H](NC(=O)C2CCOCC2)[C@H](CO)O1,23[16.7 µM],nt,-2,2,3
CCc1ccc(S(=O)(=O)Nc2ccc(Cl)cn2)cc1,178*,-1,-5,-3,2
Cc1ccc(NC(=O)C(OC(=O)c2ccc(F)cc2)c2ccccc2)cc1Cl (configuration not stated),137*,-2,-3,-1,-15
